Reference: PubChem BioAssay (NCATS)
Inconclusive results are not listed. Activity calls are given as the source filed them. The call rests on the fitted dose curve; in most records, active means well fitted curve in the direction sought with a large enough effect; inconclusive means small, poorly fitted or top-dose-only effect, or another doubt; inactive means no such curve, though single readings can be large; an effect the other way counts as inactive or inconclusive.

Experiments:
[1] = P-glycoprotein substrates identified in KB-8-5-11 adenocarcinoma cell line, qHTS therapeutic library screen (AID 1346987); settings: outcome: dose series up to 44.5 µM; further: series mostly up to about 44 µM; nearly all actives have a fitted effect of over 65% in size
How it was run: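 Compounds are pinned in dose-response onto KB-8-5-11 cells (500 cells/well, colchicine-free medium) and left 72 h at 37 degree C. CellTiter-Glo luminescence then yields AC50 values.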

[2] = NS1 protein of Zika virus - qHTS assay to identify small molecule inhibitors in human HEK 293 cells (AID 1347053); further: series mostly up to about 46 µM; nearly all actives have a fitted effect of over 55% in size
How it was run: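 Compound-treated (1 h pre-infection) HEK 293 cells infected with ZIKV MR766, MOI = 0.5; after 24 h at 37 C, NS1 read by TR-FRET; data normalized to uninfected and infected controls.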

[3] = qHTS of pediatric cancer cell lines to identify multiple opportunities for drug repurposing: Primary screen for TC32 cells (AID 1347089); further: nearly all actives have a fitted effect of over 60% in size
How it was run: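 Luminescent ATP read-out (CellTiter-Glo) of metabolically active TC32 cells after 48 h exposure. Concentration-response curves came from 11-point (MIPE, 0.78 nM–46 µM) or 8-point (NPC, 0.59 nM–46 µM) primary titrations; follow-up used 11 points.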

[4] = qHTS of pediatric cancer cell lines to identify multiple opportunities for drug repurposing: Primary screen for SJ-GBM2 cells (AID 1347091)
How it was run: (§1)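 Cell viability, CellTiter-Glo luminescence; 500-1,000 cells/well, 8- or 11-point titration, 48 h compound exposure at 37 degrees C, 5% CO2. Controls: DMSO neutral, bortezomib 2.3 µM final as positive.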

[5] = qHTS of pediatric cancer cell lines to identify multiple opportunities for drug repurposing: Primary screen for BT-37 cells (AID 1347094); further: series mostly up to about 57 µM
How it was run: (§2)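 Readout: CellTiter-Glo luminescence, 48 h treatment. Controls DMSO (neutral) and bortezomib 2.3 µM final (positive). Potency and efficacy taken from primary-screen concentration-response curves.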

[6] = qHTS of pediatric cancer cell lines to identify multiple opportunities for drug repurposing: Primary screen for NB-EBc1 cells (AID 1347095)
How it was run: as §2

[7] = qHTS of pediatric cancer cell lines to identify multiple opportunities for drug repurposing: Primary screen for U-2 OS cells (AID 1347096); further: nearly all actives have a fitted effect of over 50% in size
How it was run: (§3)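 Cells (500-1,000/well) rested 5 h, then received compounds for 48 h; metabolically active cells were measured by CellTiter-Glo luminescence. Final concentrations spanned up to 46 µM (MIPE, 11-point) or 0.59 nM-46 µM (NPC, 8-point) in primary screens, 11-point in follow-ups.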

[8] = qHTS of pediatric cancer cell lines to identify multiple opportunities for drug repurposing: Primary screen for Saos-2 cells (AID 1347097); further: nearly all actives have a fitted effect of over 40% in size
How it was run: as §2

[9] = qHTS of pediatric cancer cell lines to identify multiple opportunities for drug repurposing: Primary screen for SK-N-SH cells (AID 1347098); further: nearly all actives have a fitted effect of over 65% in size
How it was run: as §3

[10] = qHTS of pediatric cancer cell lines to identify multiple opportunities for drug repurposing: Primary screen for LAN-5 cells (AID 1347100)
How it was run: as §3

[11] = qHTS of pediatric cancer cell lines to identify multiple opportunities for drug repurposing: Primary screen for BT-12 cells (AID 1347101); further: nearly all actives have a fitted effect of over 25% in size
How it was run: as §3

[12] = qHTS of pediatric cancer cell lines to identify multiple opportunities for drug repurposing: Primary screen for Rh18 cells (AID 1347102); further: nearly all actives have a fitted effect of over 65% in size
How it was run: as §3

[13] = qHTS of pediatric cancer cell lines to identify multiple opportunities for drug repurposing: Primary screen for RD cells (AID 1347104); further: nearly all actives have a fitted effect of over 55% in size
How it was run: as §2

[14] = qHTS of pediatric cancer cell lines to identify multiple opportunities for drug repurposing: Primary screen for MG 63 (6-TG R) cells (AID 1347105); further: nearly all actives have a fitted effect of over 50% in size
How it was run: as §2

[15] = qHTS of pediatric cancer cell lines to identify multiple opportunities for drug repurposing: Primary screen for NB1643 cells (AID 1347099); further: nearly all actives have a fitted effect of over 50% in size
How it was run: as §2

[16] = qHTS of pediatric cancer cell lines to identify multiple opportunities for drug repurposing: Primary screen for SK-N-MC cells (AID 1347093); further: series mostly up to about 46 µM
How it was run: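 Metabolically active cells were quantified by ATP-dependent luminescence (CellTiter-Glo, 15 min at room temperature) following 48 h treatment. Cells had been plated at 500-1,000 per well and settled for 5 h beforehand.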

[17] = qHTS of pediatric cancer cell lines to identify multiple opportunities for drug repurposing: Primary screen for OHS-50 cells (AID 1347103); further: nearly all actives have a fitted effect of over 40% in size
How it was run: as §3

[18] = qHTS of pediatric cancer cell lines to identify multiple opportunities for drug repurposing: Primary screen for DAOY cells (AID 1347090); further: series mostly up to about 46 µM; nearly all actives have a fitted effect of over 55% in size
How it was run: as §1

[19] = qHTS of pediatric cancer cell lines to identify multiple opportunities for drug repurposing: Primary screen for A673 cells (AID 1347092); further: nearly all actives have a fitted effect of over 45% in size
How it was run: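 Cell viability of A673 measured by CellTiter-Glo ATP luminescence after 48 hours compound exposure. Dilution series spanned 0.78 nM to 46 µM (MIPE, 11-point) or 0.59 nM to 46 µM (NPC, 8-point); bortezomib 2.3 uM positive control.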

Measured: Potency

O=c1[nH]c2cc(C(F)(F)F)c(N3CCOCC3)cc2n(CP(=O)(O)O)c1=O
not listed: [15] | [16] | [17] | [18] | [19]
inactive: all other assays above

CN(C/C=C/C#CC(C)(C)C)Cc1cccc2ccccc12
not listed: [6] | [8] | [12] | [14] | [16] | [17] | [18] | [19]
inactive: all other assays above

CCN(CC)CCOC(=O)C(c1ccccc1)c1ccccc1
not listed: [18] | [19]
inactive: all other assays above

CCN[C@H]1CN(CCCOC)S(=O)(=O)c2sc(S(N)(=O)=O)cc21
not listed: [2]
inactive: all other assays above

CC(C)CCOC(=O)c1ccc(N(C)C)cc1
not listed: [18]
inactive: all other assays above

CC(=O)N1C[C@H](O)C[C@H]1C(=O)O
not listed: [8] | [12] | [18]
inactive: all other assays above

CCN(CC)CCc1nc(-c2ccccc2)no1
not listed: [9] | [12] | [17] | [18]
inactive: all other assays above

CCCCC1(COC(=O)CCC(=O)O)C(=O)N(c2ccccc2)N(c2ccccc2)C1=O
not listed: [2] | [17]
inactive: all other assays above

C[C@]1(Cn2ccnn2)[C@H](C(=O)O)N2C(=O)C[C@H]2S1(=O)=O
not listed: [11] | [18]
inactive: all other assays above

NC(=O)CCCCC1CCSS1 (configuration not stated)
not listed: [18]
inactive: all other assays above

Cc1ncc(CO)c(CN)c1O
not listed: [2]
inactive: all other assays above

Cc1ccc2c(c1)c1c3n2CCNC3CCC1 (configuration not stated)
not listed: [3] | [8] | [11] | [17]
inactive: all other assays above

CNc1c2c(nn1C)CCCC2
not listed: [2]
inactive: all other assays above

CCCCCCCCCCC(CO)CCCCCCCC (configuration not stated)
not listed: [18]
inactive: all other assays above

CCCCCC(C)N (configuration not stated)
not listed: [2] | [15]
inactive: all other assays above

CC(N)CCCC(C)(C)O (configuration not stated)
not listed: [17] | [18]
inactive: all other assays above

CN1CCCN=C1COC(=O)C(O)(c1ccccc1)C1CCCCC1 (configuration not stated)
not listed: [8] | [9] | [11] | [13] | [18] | [19]
inactive: all other assays above
